# Data from PubChem BioAssay (EPA / NIEHS).
# Several values for one entry are separate records, joined by “and”; a condition that tells them apart may be missing. Equal entries are not always repeated. Inconclusive results are not listed. Some compounds were tested as several samples or in several runs, with calls that do not always agree. Activity calls are given as the source filed them. How the source made its calls, unless noted: active means hit-call score of the fitted dose curve at least 0.9, where 1 is the maximum; inconclusive means response in the unintended direction; inactive means score below 0.9.
# Assays:
# [1] = target: Retinoic acid receptor alpha (Homo sapiens) (UniProt P10276); assay: ATG_DR5_RAR_CIS: Attagene CIS-FACTORIAL HepG2 Assay for human Retinoic Acid Receptor Alpha (RARE), DR5 submotif (AID 2282934; active means hit-call score of the fitted dose curve at least 0.9, where 1 is the maximum; inactive means score below 0.9); settings: HepG2 Attagene cis-factorial RARE DR5 reporter, mRNA; actives raise or lower the signal
# Procedure, shortened: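 Transfected HepG2 reporter cells are exposed to chemicals for 24 h. Then RNA is extracted and the DR5 element reporter transcript is measured by RT-PCR and capillary electrophoresis, with bidirectional curve fitting relative to DMSO.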
# [2] = ATG_ERE_CIS: Attagene CIS-FACTORIAL HepG2 Assay for Estrogen Response Element (ERE) (AID 2282940; active means hit-call score of the fitted dose curve at least 0.9, where 1 is the maximum; inactive means score below 0.9); settings: HepG2 ERE cis-reporter, Attagene RNA transcript; actives raise or lower the signal
# Procedure, shortened: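 Human liver cells (HepG2) bearing transiently transfected, promoter-regulated reporter units were exposed 24 h. Reporter mRNA induction was detected by capillary electrophoresis of labelled RT-PCR products and fitted bidirectionally to DMSO.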
# [3] = ATG_GRE_CIS: Attagene CIS-FACTORIAL HepG2 Assay for human Glucocorticoid Response Elements (GRE) (AID 2282947; active means hit-call score of the fitted dose curve at least 0.9, where 1 is the maximum; inactive means score below 0.9); settings: HepG2 GRE cis-reporter, Attagene multiplex mRNA; actives raise or lower the signal
# Procedure, shortened: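 Following 24 h chemical exposure of transiently transfected HepG2 cells, total RNA was reverse-transcribed and reporter cDNA amplified, fluorescently labelled and sized by capillary electrophoresis. Signal gain or loss was fitted relative to DMSO vehicle.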
# [4] = ATG_GAL4_TRANS: Attagene TRANS-FACTORIAL HepG2 Assay for GAL4 (Internal Marker) (AID 2282976); settings: HepG2 Attagene TRANS GAL4 internal marker reporter
# Procedure, shortened: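 HepG2 cells transiently transfected with multiplexed GAL4-UAS reporter constructs were dosed for 24 h. Reporter mRNA was measured by RT-PCR, 6-FAM primer extension, HpaI digestion and capillary electrophoresis, and gain of signal was fitted relative to DMSO.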
# [5] = target: Glucocorticoid receptor (Homo sapiens) (UniProt P04150); assay: ATG_GR_TRANS: Attagene TRANS-FACTORIAL HepG2 Assay for human Glucocorticoid Receptor (GR) (AID 2282978); settings: HepG2 Attagene TRANS GR reporter, mRNA transcription;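 further: activators score as hits since higher reporter transcript over DMSO is fitted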
# Procedure, shortened: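 After 24 h incubation with test chemical, transfected HepG2 cells were lysed for RNA; reporter cDNA was amplified, FAM-labelled, HpaI-digested and sized on a capillary analyser. Signal gain relative to DMSO was scored.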
# [6] = target: Oxysterols receptor LXR-beta (Homo sapiens) (UniProt P55055); assay: ATG_LXRb_TRANS: Attagene TRANS-FACTORIAL HepG2 Assay for human Liver X Receptor beta (LXRb) (AID 2282981); settings: HepG2 Attagene TRANS GAL4-LXRb reporter, mRNA
# Procedure, shortened: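 In this TRANS format, exogenous chimeric NR-Gal4 protein activity, not endogenous factors, drives reporter expression in transfected human HepG2 cells. Exposure lasted 24 h; reporter mRNA was read by fluorescent capillary electrophoresis.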
# [7] = target: Hepatocyte nuclear factor 4-alpha (Homo sapiens) (UniProt P41235); assay: ATG_HNF4a_TRANS: Attagene TRANS-FACTORIAL HepG2 Assay for human Hepatocyte Nuclear Factor 4 alpha (HNF4a) (AID 2282982); settings: HepG2 HNF4a transactivation reporter, mRNA readout
# Procedure, shortened: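 Cells used were human HepG2, transiently carrying GAL4-UAS reporter units read out against exogenous NR-GAL4 chimeras. Reporter transcript levels after 24 h dosing were quantified by fluorescent RT-PCR and capillary electrophoresis.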
# [8] = target: Nuclear receptor subfamily 4 group A member 2 (Homo sapiens) (UniProt P43354); assay: ATG_NURR1_TRANS: Attagene TRANS-FACTORIAL HepG2 Assay for human Nuclear Receptor Related Protein 1 (NURR1) (AID 2282985); settings: HepG2 Attagene TRANS reporter, mRNA readout
# Procedure, shortened: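 After 24 h chemical dosing, total RNA from transiently transfected HepG2 cells was reverse-transcribed and reporter cDNA PCR-amplified, FAM-labelled and analysed by capillary electrophoresis. Activity fitted in positive direction, DMSO as negative control.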
# [9] = target: human Peroxisome Proliferator-activated Receptor delta (PPARd), PPARD (gene 5467) (UniProt Q03181); assay: ATG_PPARd_TRANS: Attagene TRANS-FACTORIAL HepG2 Assay for human Peroxisome Proliferator-activated Receptor delta (PPARd) (AID 2283002)
# Procedure, shortened: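 Measured quantity: GAL4-UAS reporter transcript induction in HepG2 after 24 h chemical dosing, with NR-Gal4 chimeras supplied by transient transfection. Detection by RT-PCR and capillary electrophoresis; upward fit against DMSO.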
# [10] = target: human RAR-related Orphan Receptor gamma (RORg), RORC (gene 6097) (UniProt P51449); assay: ATG_RORg_TRANS: Attagene TRANS-FACTORIAL HepG2 Assay for human RAR-related Orphan Receptor gamma (RORg) (AID 2283011)
# Procedure, shortened: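 Readout: reporter transcript induction (RT-PCR, fluorescent primer extension, capillary electrophoresis) after 24 h compound exposure of transiently transfected HepG2 cells carrying a RORg-Gal4 chimera and GAL4-UAS reporters; DMSO served as baseline, with increasing signal fitted.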
# [11] = TOX21_p53_BLA_p2_viability: Viability Assessment in the Tox21 HCT-116 p53 Agonism Beta-lactamase Assay, Phase 2 (AID 2283591);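 further: compound exposure lasted 16 h at 37 °C; actives lower the ATP signal meaning cytotoxicity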
# Procedure, shortened: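 HCT-116 p53-bla cells (4000/well) rested 5 h at 37C, then received compounds in DMSO (217-fold dilution) for 16 h at 37C, 5% CO2. After the CCF4 read, CellTiter-Glo was added; ATP luminescence was read after 30 min at room temperature.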
# [12] = TOX21_p53_BLA_p4_viability: Viability Assessment in the Tox21 HCT-116 p53 Agonism Beta-lactamase Assay, Phase 4 (AID 2283597);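 further: hits lower the luminescence signal meaning cytotoxicity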
# Procedure, shortened: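 HCT116 p53-bla cells (4000/well) rested 5 h at 37C, then received compounds in DMSO (217-fold dilution) for 16 h at 37C, 5% CO2. CellTiter-Glo was added after the CCF4-AM read, and luminescence was read after 30 min at room temperature.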
# [13] = ATG_M_19_TRANS: Attagene TRANS-FACTORIAL HepG2 Assay for M19 Transcription Factor (Internal Marker) (AID 2282974); settings: HepG2 Attagene TRANS-FACTORIAL M19 internal marker reporter
# Procedure, shortened: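 Transfected HepG2 (GAL4-UAS MRTUs), 24 h compound, TriZol RNA, DNase-treated RT, reporter PCR, FAM label, HpaI digest, CE fluorescence; gain vs DMSO.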
# [14] = target: human RAR-related Orphan Receptor beta (RORb), RORB (gene 6096) (UniProt Q92753); assay: ATG_RORb_TRANS: Attagene TRANS-FACTORIAL HepG2 Assay for human RAR-related Orphan Receptor beta (RORb) (AID 2283010)
# Procedure, shortened: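 Readout is reporter-gene mRNA induction, detected as fluorescence after RT-PCR and capillary electrophoresis, fitted for gain of signal against DMSO controls. Transiently transfected HepG2 liver cells carrying GAL4-UAS reporter constructs were treated for 24 hours.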
# [15] = target: Bile acid receptor (Homo sapiens) (UniProt Q96RI1); assay: ATG_IR1_CIS: Attagene CIS-FACTORIAL HepG2 Assay for human Nuclear Receptor Subfamily 1 Group H Member 4 (NR1H4), IR1 submotif (AID 2282946; active means hit-call score of the fitted dose curve at least 0.9, where 1 is the maximum; inactive means score below 0.9); settings: IR1 reporter transcription, actives raise or lower the signal
# Procedure, shortened: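 Transient MRTU transfection, HepG2; 24 h dosing; RNA → RT-PCR → 6-FAM primer extension → HpaI digest → capillary electrophoresis fluorescence. Gain/loss of signal fitted relative to DMSO.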
# [16] = ATG_M_06_TRANS: Attagene TRANS-FACTORIAL HepG2 Assay for M06 Transcription Factor (Internal Marker) (AID 2282983); settings: HepG2 Attagene TRANS M06 internal marker reporter
# Procedure, shortened: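 HepG2 cells transiently transfected with multiplexed GAL4-UAS reporter transcription units; after 24 h compound exposure, reporter mRNA measured by RT-PCR, FAM-labelled primer extension, HpaI digestion and capillary electrophoresis. Gain-of-signal fitted versus DMSO baseline; background control readout.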
# [17] = TOX21_p53_BLA_p3_viability: Viability Assessment in the Tox21 HCT-116 p53 Agonism Beta-lactamase Assay, Phase 3 (AID 2283593);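 further: cells exposed to compound for 16 h before reading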
# Procedure, shortened: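 HCT-116 cells (4000/well) rested 5 h at 37C, then got DMSO compounds by pin tool (217-fold dilution) for 16 h at 37C, 5% CO2. After the bla read, CellTiter-Glo was added and luminescence read at 30 min, room temperature.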
# [18] = target: human Vitamin D Receptor (VDR), VDR (gene 7421) (UniProt P11473); assay: ATG_VDR_TRANS: Attagene TRANS-FACTORIAL HepG2 Assay for human Vitamin D Receptor (VDR) (AID 2283022)
# Procedure, shortened: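 HepG2 cells were transiently transfected with multiple GAL4-UAS reporter units, so signal reflects exogenous chimeric receptor-Gal4 activity. After 24 h compound exposure, reporter mRNA was measured by RT-PCR, fluorescent labelling and capillary electrophoresis, fitted for gain of signal versus DMSO.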
# [19] = CCTE_Harrill_HTTr_Apoptosis_MCF7: CCTE's 6-hour Apoptosis Assessment for the High-Throughput Transcriptomics (HTTr) Platform, in MCF-7 cells cultured in DMEM + 10% fetal bovine serum, Harrill Lab (AID 2284011; active means hit-call score of the fitted dose curve at least 0.9, where 1 is the maximum; inactive means score below 0.9)
# Procedure, shortened: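 MCF-7 cells in DMEM + 10% fetal bovine serum were exposed to chemicals for 6 hours over an eight-point dilution series. Caspase-3/7 activation was imaged by high content imaging with CellEvent Caspase 3/7 Green; bidirectional fitting used DMSO as baseline.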
# [20] = ATG_VDRE_CIS: Attagene CIS-FACTORIAL HepG2 Assay for human Vitamin D Receptor Element (VDRE) (AID 2282968; active means hit-call score of the fitted dose curve at least 0.9, where 1 is the maximum; inactive means score below 0.9); settings: HepG2 VDRE cis-reporter transcription, actives raise or lower the signal
# Procedure, shortened: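 RT-PCR/CE readout of reporter mRNA; HepG2, transient transfection, 24 h dosing; DMSO baseline; bidirectional analysis.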
# Retinoic acid receptor alpha (Homo sapiens), sequence (P10276 whole entry, looked up): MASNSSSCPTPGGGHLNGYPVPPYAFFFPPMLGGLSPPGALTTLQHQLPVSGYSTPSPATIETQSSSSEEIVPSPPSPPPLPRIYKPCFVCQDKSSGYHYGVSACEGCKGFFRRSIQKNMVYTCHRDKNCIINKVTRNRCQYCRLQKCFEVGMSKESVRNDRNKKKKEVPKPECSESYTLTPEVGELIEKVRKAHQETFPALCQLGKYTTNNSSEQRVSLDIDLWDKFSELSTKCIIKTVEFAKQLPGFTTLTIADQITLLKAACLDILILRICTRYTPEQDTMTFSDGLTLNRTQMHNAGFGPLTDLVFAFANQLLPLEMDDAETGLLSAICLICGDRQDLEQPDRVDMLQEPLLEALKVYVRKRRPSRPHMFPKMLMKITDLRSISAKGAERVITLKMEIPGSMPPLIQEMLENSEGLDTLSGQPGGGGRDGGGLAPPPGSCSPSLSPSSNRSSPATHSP
# human Peroxisome Proliferator-activated Receptor delta (PPARd), PPARD (gene 5467), sequence (Q03181 whole entry, looked up, the tested form may be a part): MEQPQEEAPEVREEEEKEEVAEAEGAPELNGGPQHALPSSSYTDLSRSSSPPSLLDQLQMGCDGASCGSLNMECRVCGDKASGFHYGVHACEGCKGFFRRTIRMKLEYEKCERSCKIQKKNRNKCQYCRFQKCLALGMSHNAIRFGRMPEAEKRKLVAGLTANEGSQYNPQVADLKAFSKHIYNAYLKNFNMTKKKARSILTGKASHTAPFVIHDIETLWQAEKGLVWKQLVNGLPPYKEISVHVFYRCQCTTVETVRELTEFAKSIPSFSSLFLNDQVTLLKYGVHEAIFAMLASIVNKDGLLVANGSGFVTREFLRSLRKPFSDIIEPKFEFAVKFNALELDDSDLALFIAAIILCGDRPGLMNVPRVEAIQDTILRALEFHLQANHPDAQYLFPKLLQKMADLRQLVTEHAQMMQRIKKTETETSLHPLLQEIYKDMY
# human RAR-related Orphan Receptor gamma (RORg), RORC (gene 6097), sequence (P51449 whole entry, looked up, the tested form may be a part): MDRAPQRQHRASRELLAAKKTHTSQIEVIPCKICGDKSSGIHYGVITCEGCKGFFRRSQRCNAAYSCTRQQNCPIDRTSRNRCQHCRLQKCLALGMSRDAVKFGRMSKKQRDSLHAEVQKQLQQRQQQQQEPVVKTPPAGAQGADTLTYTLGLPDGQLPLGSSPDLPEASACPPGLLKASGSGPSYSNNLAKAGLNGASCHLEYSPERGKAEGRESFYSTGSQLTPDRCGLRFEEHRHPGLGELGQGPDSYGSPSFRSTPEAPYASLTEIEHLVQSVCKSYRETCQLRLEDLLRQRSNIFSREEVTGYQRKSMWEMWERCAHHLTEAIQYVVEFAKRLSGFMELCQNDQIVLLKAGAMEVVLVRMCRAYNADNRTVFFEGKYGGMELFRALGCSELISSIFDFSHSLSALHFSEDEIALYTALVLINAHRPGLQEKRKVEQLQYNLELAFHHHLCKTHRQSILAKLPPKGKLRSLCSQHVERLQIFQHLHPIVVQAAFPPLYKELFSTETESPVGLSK
# Oxysterols receptor LXR-beta (Homo sapiens), sequence (P55055 whole entry, looked up, the tested form may be a part): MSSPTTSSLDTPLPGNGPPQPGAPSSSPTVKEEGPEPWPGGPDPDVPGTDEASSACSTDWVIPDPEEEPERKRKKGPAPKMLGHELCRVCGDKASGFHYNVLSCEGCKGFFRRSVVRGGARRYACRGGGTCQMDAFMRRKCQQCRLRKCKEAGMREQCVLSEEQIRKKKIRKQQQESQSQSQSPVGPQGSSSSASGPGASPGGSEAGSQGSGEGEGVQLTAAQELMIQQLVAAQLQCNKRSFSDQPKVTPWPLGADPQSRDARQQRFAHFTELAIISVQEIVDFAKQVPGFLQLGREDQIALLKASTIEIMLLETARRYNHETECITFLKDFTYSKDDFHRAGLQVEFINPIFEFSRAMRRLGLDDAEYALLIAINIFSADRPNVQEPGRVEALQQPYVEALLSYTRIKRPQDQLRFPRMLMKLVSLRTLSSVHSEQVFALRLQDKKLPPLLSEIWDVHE
# Hepatocyte nuclear factor 4-alpha (Homo sapiens), sequence (P41235 whole entry, looked up, the tested form may be a part): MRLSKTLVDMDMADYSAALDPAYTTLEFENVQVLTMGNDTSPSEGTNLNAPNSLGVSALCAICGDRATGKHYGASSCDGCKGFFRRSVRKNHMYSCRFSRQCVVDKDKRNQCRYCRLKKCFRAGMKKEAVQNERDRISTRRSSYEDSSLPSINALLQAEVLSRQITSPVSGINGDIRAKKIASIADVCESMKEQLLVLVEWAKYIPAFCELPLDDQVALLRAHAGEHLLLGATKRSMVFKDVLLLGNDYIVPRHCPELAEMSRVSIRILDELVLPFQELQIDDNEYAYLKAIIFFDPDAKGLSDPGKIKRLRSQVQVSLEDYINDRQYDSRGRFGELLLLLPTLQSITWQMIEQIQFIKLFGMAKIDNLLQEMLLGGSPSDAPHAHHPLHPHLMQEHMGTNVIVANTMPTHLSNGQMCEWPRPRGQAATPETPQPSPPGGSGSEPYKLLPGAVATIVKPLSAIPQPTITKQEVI
# Bile acid receptor (Homo sapiens), sequence (Q96RI1 whole entry, looked up): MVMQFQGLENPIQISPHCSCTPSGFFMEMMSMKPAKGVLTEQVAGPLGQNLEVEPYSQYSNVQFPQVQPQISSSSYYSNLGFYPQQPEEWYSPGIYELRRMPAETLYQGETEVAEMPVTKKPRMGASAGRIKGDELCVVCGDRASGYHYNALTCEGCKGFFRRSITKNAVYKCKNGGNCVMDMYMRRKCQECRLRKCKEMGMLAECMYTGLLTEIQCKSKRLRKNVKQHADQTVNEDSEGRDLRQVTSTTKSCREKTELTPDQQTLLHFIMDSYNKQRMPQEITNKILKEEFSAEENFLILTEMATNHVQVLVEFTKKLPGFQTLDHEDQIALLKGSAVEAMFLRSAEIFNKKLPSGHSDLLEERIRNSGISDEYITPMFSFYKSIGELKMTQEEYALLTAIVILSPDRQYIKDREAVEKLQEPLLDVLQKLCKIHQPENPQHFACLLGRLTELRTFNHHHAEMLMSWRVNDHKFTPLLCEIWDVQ
# human RAR-related Orphan Receptor beta (RORb), RORB (gene 6096), sequence (Q92753 whole entry, looked up, the tested form may be a part): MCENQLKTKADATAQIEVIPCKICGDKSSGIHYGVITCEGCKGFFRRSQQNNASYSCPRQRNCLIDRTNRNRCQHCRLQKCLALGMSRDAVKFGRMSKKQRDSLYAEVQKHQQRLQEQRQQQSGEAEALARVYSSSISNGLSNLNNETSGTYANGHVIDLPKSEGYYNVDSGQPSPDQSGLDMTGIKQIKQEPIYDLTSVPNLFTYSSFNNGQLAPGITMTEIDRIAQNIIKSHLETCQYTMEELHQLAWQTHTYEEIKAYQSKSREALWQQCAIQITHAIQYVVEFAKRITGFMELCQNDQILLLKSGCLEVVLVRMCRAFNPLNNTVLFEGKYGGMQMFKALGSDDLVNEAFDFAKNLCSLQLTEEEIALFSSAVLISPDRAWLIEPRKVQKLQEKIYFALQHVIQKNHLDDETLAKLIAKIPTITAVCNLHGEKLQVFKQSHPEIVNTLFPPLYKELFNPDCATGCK
# Glucocorticoid receptor (Homo sapiens), sequence (P04150 whole entry, looked up): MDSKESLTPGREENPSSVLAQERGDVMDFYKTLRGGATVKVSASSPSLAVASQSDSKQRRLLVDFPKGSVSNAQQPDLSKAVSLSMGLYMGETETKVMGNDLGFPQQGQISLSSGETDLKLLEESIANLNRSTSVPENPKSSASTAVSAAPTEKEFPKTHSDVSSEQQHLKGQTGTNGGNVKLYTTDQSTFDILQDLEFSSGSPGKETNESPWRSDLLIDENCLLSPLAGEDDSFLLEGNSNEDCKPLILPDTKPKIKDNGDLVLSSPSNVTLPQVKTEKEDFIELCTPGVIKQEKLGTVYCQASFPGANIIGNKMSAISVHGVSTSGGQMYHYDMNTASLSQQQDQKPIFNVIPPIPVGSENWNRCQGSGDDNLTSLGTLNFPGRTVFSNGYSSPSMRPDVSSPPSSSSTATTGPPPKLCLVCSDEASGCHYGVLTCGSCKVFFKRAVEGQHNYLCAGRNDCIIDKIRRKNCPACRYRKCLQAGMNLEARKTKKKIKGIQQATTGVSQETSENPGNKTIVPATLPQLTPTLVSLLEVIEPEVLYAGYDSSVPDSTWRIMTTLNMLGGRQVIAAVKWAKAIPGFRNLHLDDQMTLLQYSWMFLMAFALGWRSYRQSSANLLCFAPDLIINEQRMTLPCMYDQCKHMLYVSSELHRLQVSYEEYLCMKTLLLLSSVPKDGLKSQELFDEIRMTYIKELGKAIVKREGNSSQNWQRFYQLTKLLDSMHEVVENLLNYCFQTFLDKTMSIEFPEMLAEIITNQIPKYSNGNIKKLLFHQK
# human Vitamin D Receptor (VDR), VDR (gene 7421), sequence (P11473 whole entry, looked up, the tested form may be a part): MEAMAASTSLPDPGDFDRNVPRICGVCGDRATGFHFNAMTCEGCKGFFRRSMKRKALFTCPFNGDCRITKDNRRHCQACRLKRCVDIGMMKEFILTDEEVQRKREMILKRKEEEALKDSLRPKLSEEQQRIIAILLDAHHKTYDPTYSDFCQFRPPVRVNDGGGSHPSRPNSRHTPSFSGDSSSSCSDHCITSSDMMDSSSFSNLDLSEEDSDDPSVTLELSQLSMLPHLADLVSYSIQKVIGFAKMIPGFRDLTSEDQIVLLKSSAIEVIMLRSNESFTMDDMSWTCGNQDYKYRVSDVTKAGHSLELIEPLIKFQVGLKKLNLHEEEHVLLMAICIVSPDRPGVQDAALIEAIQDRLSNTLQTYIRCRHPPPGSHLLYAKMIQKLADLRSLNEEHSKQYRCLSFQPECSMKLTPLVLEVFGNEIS
smiles,measurement,setting,value
C=C(Cl)Cl,outcome,[1],inactive
same,outcome,[2],inactive
same,outcome,[3],inactive
same,outcome,[4],inactive
same,outcome,[5],inactive
same,outcome,[6],inactive
same,outcome,[7],inactive
same,outcome,[8],inactive
same,outcome,[9],inactive
same,outcome,[10],inactive
same,outcome,[11],inactive
same,outcome,[12],inactive
COC(=O)COc1ccc(Cl)cc1Cl,outcome,[1],inactive
same,outcome,[13],inactive
same,outcome,[4],inactive
same,outcome,[7],inactive
same,outcome,[14],inactive
same,outcome,[10],inactive
same,outcome,[11],inactive
same,outcome,[12],inactive
O=c1c2ccccc2c(=O)c2c1cc(Cl)c1[nH]c3c([nH]c12)c(Cl)cc1c(=O)c2ccccc2c(=O)c13,outcome,[2],inactive
same,outcome,[15],inactive
same,outcome,[3],inactive
same,outcome,[7],inactive
same,outcome,[16],inactive
same,outcome,[8],inactive
same,outcome,[9],inactive
same,outcome,[14],inactive
same,outcome,[10],inactive
same,outcome,[17],inactive
same,outcome,[12],inactive
Nc1ccccc1,outcome,[3],inactive
same,outcome,[4],inactive
same,outcome,[6],inactive
same,outcome,[16],inactive
same,outcome,[18],inactive
same,outcome,[19],inactive
N#CCCCCC#N,outcome,[15],inactive
same,outcome,[20],inactive
same,outcome,[5],inactive
same,outcome,[6],inactive
same,outcome,[10],inactive
same,outcome,[11],inactive
same,outcome,[12],inactive
same,outcome,[19],inactive
CCCCCCCCCCCCCCCC[N+](C)(C)C,AC50,[3],48.5 µM (active)
same,AC50,[20],9.16 µM (active)
same,outcome,[4],inactive
same,AC50,[7],27.6 µM (active)
same,outcome,[16],inactive
same,outcome,[8],inactive
same,outcome,[9],inactive
same,outcome,[14],inactive
same,outcome,[10],inactive
same,outcome,[18],inactive
C=CC(=O)OCCO,AC50,[20],116 µM (active)
same,outcome,[7],inactive
same,outcome,[16],inactive
same,outcome,[8],inactive
same,outcome,[9],inactive
same,outcome,[14],inactive
same,outcome,[18],inactive
O=C1C(Cl)=C(Cl)C(=O)C(Cl)=C1Cl,outcome,[1],inactive
same,outcome,[2],inactive
same,AC50,[15],72.4 µM (active)
same,outcome,[3],inactive
same,outcome,[20],inactive
same,outcome,[6],inactive
same,outcome,[7],inactive
same,outcome,[16],inactive
same,outcome,[8],inactive
same,outcome,[9],inactive
same,outcome,[10],inactive
same,outcome,[18],inactive
same,AC50,[11],58.9 µM (active)
same,outcome,[11],inactive
same,AC50,[17],21.6 µM (active) and 44.2 µM (active)
same,AC50,[12],73.4 µM (active) and 73.7 µM (active)
same,outcome,[19],inactive
C=C(Cl)CCl,outcome,[1],inactive
same,outcome,[2],inactive
same,outcome,[3],inactive
same,outcome,[20],inactive
same,outcome,[13],inactive
same,outcome,[4],inactive
same,outcome,[5],inactive
same,outcome,[6],inactive
same,outcome,[7],inactive
same,outcome,[14],inactive
same,outcome,[10],inactive
same,outcome,[18],inactive
same,outcome,[12],inactive
CCCCNP(N)(N)=S,outcome,[2],inactive
same,outcome,[15],inactive
same,outcome,[3],inactive
same,outcome,[20],inactive
same,outcome,[13],inactive
same,outcome,[6],inactive
same,outcome,[8],inactive
same,outcome,[9],inactive
same,outcome,[11],inactive
same,outcome,[17],inactive
same,outcome,[12],inactive
Cl/C=C\CCl,outcome,[1],inactive
same,outcome,[20],inactive
same,outcome,[13],inactive
same,outcome,[4],inactive
same,outcome,[5],inactive
same,outcome,[7],inactive
same,outcome,[16],inactive
same,outcome,[9],inactive
same,outcome,[10],inactive
same,outcome,[18],inactive
same,outcome,[19],inactive
